According to PubChem BioAssay (EPA / NIEHS):
Calls of active or inactive are those of the source. How the source made its calls, unless noted: active means hit-call score of the fitted dose curve at least 0.9, where 1 is the maximum; inactive means score below 0.9.

Experiments:
[1] = read-out: Protein phosphatase 2A (PPP2R4), PTPA (gene 5524); assay: LTEA_HepaRG_PPP2R4: Life Technologies and Expression Analysis (LTEA) Assay for Protein phosphatase 2A (PPP2R4) using HepaRG (AID 2283522); details: mRNA level, 48 h; actives raise or lower the signal
Outline: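 Gene-expression endpoint in HepaRG hepatic cells: 48 h treatment across eight half-log concentrations up to 100 uM in 0.5% DMSO. PPP2R4 mRNA by qRT-PCR, normalized to three endogenous control genes.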

[2] = read-out: Phosphatase and tensin (PTEN), PTEN (gene 5728); assay: LTEA_HepaRG_PTEN: Life Technologies and Expression Analysis (LTEA) Assay for Phosphatase and tensin (PTEN) using HepaRG (AID 2283523); details: mRNA level, 48 h; actives raise or lower the signal
Outline: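 Differentiated human HepaRG cells, plated 48 h then switched to serum-free induction medium, were exposed in duplicate for 48 h to eight half-log concentrations up to 100 uM in 0.5% DMSO. PTEN mRNA measured by TaqMan qRT-PCR, normalized to ACTB/GAPDH/POLR2A, bidirectional fit versus DMSO.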

[3] = read-out: solute carrier (SLC22A1), SLC22A1 (gene 6580); assay: LTEA_HepaRG_SLC22A1: Life Technologies and Expression Analysis (LTEA) Assay for solute carrier (SLC22A1) using HepaRG (AID 2283524); details: mRNA level, 48 h; actives raise or lower the signal
Outline: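 Human HepaRG cells were plated 48 h, switched to serum-free induction medium, then exposed in duplicate for 48 h to 8-point half-log series from 100 uM in 0.5% DMSO. SLC22A1 mRNA measured by qRT-PCR, normalized to ACTB/GAPDH/POLR2A, fitted bidirectionally versus DMSO.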

[4] = read-out: Pyruvate Dehydrogenase Kinase 4 (PDK4), PDK4 (gene 5166); assay: LTEA_HepaRG_PDK4: Life Technologies and Expression Analysis (LTEA) Assay for Pyruvate Dehydrogenase Kinase 4 (PDK4) using HepaRG (AID 2283525); details: mRNA level, 48 h; actives raise or lower the signal
Outline: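 Differentiated human HepaRG cells, pre-cultured 48 h, were exposed in duplicate for 48 h in serum-free induction medium to eight half-log concentrations up to 100 uM in 0.5% DMSO. PDK4 mRNA was quantified by qRT-PCR, normalized to ACTB, GAPDH and POLR2A, bidirectional fitting versus DMSO.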

[5] = read-out: NAD(P)H dehydrogenase [quinone] 1 (NQO1), NQO1 (gene 1728); assay: LTEA_HepaRG_NQO1: Life Technologies and Expression Analysis (LTEA) Assay for NAD(P)H dehydrogenase [quinone] 1 (NQO1) using HepaRG (AID 2283526); details: mRNA level, 48 h; actives raise or lower the signal
Outline: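 Human HepaRG hepatic cells received chemicals for 48 h in serum-free induction medium with 0.5% DMSO, up to 100 uM. Expression was assessed by TaqMan qRT-PCR against housekeeping controls and fitted bidirectionally against DMSO.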

[6] = read-out: Nuclear factor erythroid 2-related factor 2 (Homo sapiens) (UniProt Q16236); assay: LTEA_HepaRG_NFE2L2: Life Technologies and Expression Analysis (LTEA) Assay for Nuclear factor erythroid 2-related factor 2 (NFE2L2) Transcription Factor using HepaRG (AID 2283527); details: mRNA level, 48 h; actives raise or lower the signal
Outline: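 Differentiated human HepaRG cells in serum-free induction medium were exposed for 48 h to eight concentrations (top 100 uM, half-log dilutions, 0.5% DMSO), in duplicate. NFE2L2 mRNA was quantified by TaqMan qRT-PCR, normalized to ACTB, GAPDH and POLR2A, with bidirectional fitting versus DMSO.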

[7] = read-out: succinate dehydrogenase complex iron sulfur subunit B (SDHB), SDHB (gene 6390); assay: LTEA_HepaRG_SDHB: Life Technologies and Expression Analysis (LTEA) Assay for succinate dehydrogenase complex iron sulfur subunit B (SDHB) using HepaRG (AID 2283528); details: mRNA level, 48 h; actives raise or lower the signal
Outline: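 HepaRG cells (~100,000/well, plated 48 h) exposed in duplicate for 48 h in serum-free induction medium to 8-point half-log series from 100 uM in 0.5% DMSO; mRNA by qRT-PCR normalised to ACTB, GAPDH, POLR2A; bidirectional fit versus DMSO.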

[8] = read-out: Signal transducer and activator of transcription 3 (Homo sapiens) (UniProt P40763); assay: LTEA_HepaRG_STAT3: Life Technologies and Expression Analysis (LTEA) Assay for Signal transducer and activator of transcription (STAT3) using HepaRG (AID 2283529); details: mRNA level, 48 h; actives raise or lower the signal
Outline: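 Differentiated human HepaRG cells in serum-free induction medium were exposed in duplicate for 48 h to eight half-log concentrations up to 100 uM in 0.5% DMSO. STAT3 mRNA was quantified by TaqMan qRT-PCR, normalized to ACTB, GAPDH and POLR2A, and fitted bidirectionally against DMSO.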

[9] = read-out: solute carrier (SLCO1B1), SLCO1B1 (gene 10599); assay: LTEA_HepaRG_SLCO1B1: Life Technologies and Expression Analysis (LTEA) Assay for solute carrier (SLCO1B1) using HepaRG (AID 2283530); details: mRNA level, 48 h; actives raise or lower the signal
Outline: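 Human HepaRG cultures treated for 48 h with an eight-concentration half-log series topping at 100 uM; SLCO1B1 measured by qRT-PCR and fitted bidirectionally relative to DMSO.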

[10] = read-out: sulfotransferase 2A1 (SULT2A1), SULT2A1 (gene 6822); assay: LTEA_HepaRG_SULT2A1: Life Technologies and Expression Analysis (LTEA) Assay for sulfotransferase 2A1 (SULT2A1) using HepaRG (AID 2283531); details: mRNA level, 48 h; actives raise or lower the signal
Outline: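 Gene-expression endpoint in a human liver cell line: SULT2A1 mRNA change after 48 h chemical treatment, curves fitted in both directions relative to 0.5% DMSO vehicle. Concentrations spanned eight half-log steps from 100 uM.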

[11] = read-out: Transforming Growth Factor (TGFA), TGFA (gene 7039); assay: LTEA_HepaRG_TGFA: Life Technologies and Expression Analysis (LTEA) Assay for Transforming Growth Factor (TGFA) using HepaRG (AID 2283532); details: mRNA level, 48 h; actives raise or lower the signal
Outline: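 Differentiated human HepaRG cells, plated 48 h then switched to serum-free induction medium, were exposed in duplicate for 48 h to 8-point half-log series from 100 uM in 0.5% DMSO. TGFA mRNA measured by qRT-PCR, normalized to ACTB/GAPDH/POLR2A, bidirectional fit versus DMSO.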

[12] = read-out: Transforming Growth Factor (TGFB1), TGFB1 (gene 7040); assay: LTEA_HepaRG_TGFB1: Life Technologies and Expression Analysis (LTEA) Assay for Transforming Growth Factor (TGFB1) Transporter using HepaRG (AID 2283533); details: mRNA level, 48 h; actives raise or lower the signal
Outline: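 Eight-point concentration-response (max 100 uM, half-log) in HepaRG under serum-free induction conditions, 48 h. TGFB1 mRNA by qRT-PCR, housekeeping-normalized.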

[13] = read-out: TIMP1, TIMP1 (gene 7076); assay: LTEA_HepaRG_TIMP1: Life Technologies and Expression Analysis (LTEA) Assay for TIMP1 using HepaRG (AID 2283534); details: mRNA level, 48 h; actives raise or lower the signal
Outline: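 TIMP1 induction or repression in HepaRG cells after 48 h chemical exposure (eight concentrations, highest 100 uM), assessed by normalized qRT-PCR with bidirectional fitting to DMSO controls.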

[14] = read-out: Tumor necrosis factor receptor 1 (TNFRSF1A), TNFRSF1A (gene 7132); assay: LTEA_HepaRG_TNFRSF1A: Life Technologies and Expression Analysis (LTEA) Assay for Tumor necrosis factor receptor 1 (TNFRSF1A) using HepaRG (AID 2283535); details: mRNA level, 48 h; actives raise or lower the signal
Outline: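 Assay uses 48 h chemical treatment of differentiated HepaRG monolayers, tested in duplicate at eight concentrations from 100 uM downward in 0.5% DMSO. mRNA is normalized to ACTB, GAPDH and POLR2A, with induction or suppression fitted relative to vehicle.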

[15] = read-out: Thyroid Hormone Responsive (THRSP), THRSP (gene 7069); assay: LTEA_HepaRG_THRSP: Life Technologies and Expression Analysis (LTEA) Assay for Thyroid Hormone Responsive (THRSP) using HepaRG (AID 2283536); details: mRNA level, 48 h; actives raise or lower the signal
Outline: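 Differentiated human HepaRG cells were exposed in duplicate for 48 h in serum-free induction medium to eight concentrations (top 100 uM, half-log steps, 0.5% DMSO). Expression was quantified by TaqMan qRT-PCR, normalized to ACTB, GAPDH and POLR2A, with bidirectional fitting against DMSO.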

[16] = read-out: UDP glucuronosyltransferase (UGT1A1), UGT1A1 (gene 54658); assay: LTEA_HepaRG_UGT1A1: Life Technologies and Expression Analysis (LTEA) Assay for UDP glucuronosyltransferase (UGT1A1) using HepaRG (AID 2283538); details: mRNA level, 48 h; actives raise or lower the signal
Outline: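 Human liver HepaRG cultures receive test chemical for 48 h, up to 100 uM in 0.5% DMSO, with phenobarbital induction controls. UGT1A1 mRNA is measured by qRT-PCR and normalized to ACTB, GAPDH and POLR2A.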

[17] = read-out: UDP glucuronosyltransferase (UGT1A6), UGT1A6 (gene 54578); assay: LTEA_HepaRG_UGT1A6: Life Technologies and Expression Analysis (LTEA) Assay for UDP glucuronosyltransferase (UGT1A6) using HepaRG (AID 2283539); details: mRNA level, 48 h; actives raise or lower the signal
Outline: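 Measures mRNA change in HepaRG hepatic cells exposed 48 h to chemicals (eight-point, maximum 100 uM, 0.5% DMSO vehicle) in serum-free induction medium. Expression normalized to endogenous controls; DMSO served as negative control and baseline.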

[18] = read-out: X-box binding protein 1 (XBP1), XBP1 (gene 7494); assay: LTEA_HepaRG_XBP1: Life Technologies and Expression Analysis (LTEA) Assay for X-box binding protein 1 (XBP1) using HepaRG (AID 2283540); details: mRNA level, 48 h; actives raise or lower the signal
Outline: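 Eight concentrations (half-log, highest 100 uM, 0.5% DMSO) tested in duplicate on HepaRG cells over 48 h in serum-free induction medium; qRT-PCR of XBP1 normalised to ACTB, GAPDH, POLR2A.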

[19] = LTEA_HepaRG_LDH_cytotoxicity: Cytotoxicity Assessment in the Life Technologies and Expression Analysis (LTEA) Assay (AID 2283563; active means hit-call score of the fitted dose curve at least 0.9, where 1 is the maximum;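 on AC50: LDH activity released into spent culture medium as a marker of cell death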)
Outline: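 Spent-medium LDH after 48 h chemical exposure of HepaRG cells in serum-free induction medium; eight concentrations, half-log dilutions from 100 uM, duplicate wells, fitted upward relative to 0.5% DMSO.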

[20] = read-out: Cellular tumor antigen p53 (Homo sapiens) (UniProt P04637); assay: LTEA_HepaRG_TP53: Life Technologies and Expression Analysis (LTEA) Assay for Tumor Protein P53 (TP53) using HepaRG (AID 2283537); details: mRNA level, 48 h; actives raise or lower the signal
Outline: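 Differentiated HepaRG cells in serum-free induction medium exposed 48 h in duplicate to 8 half-log concentrations, top 100 uM, 0.5% DMSO. TP53 mRNA by TaqMan qRT-PCR (Fluidigm), normalized to ACTB, GAPDH, POLR2A; fitted bidirectionally versus DMSO.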

Measured: AC50

Signal transducer and activator of transcription 3 (Homo sapiens), sequence (P40763 whole entry, looked up): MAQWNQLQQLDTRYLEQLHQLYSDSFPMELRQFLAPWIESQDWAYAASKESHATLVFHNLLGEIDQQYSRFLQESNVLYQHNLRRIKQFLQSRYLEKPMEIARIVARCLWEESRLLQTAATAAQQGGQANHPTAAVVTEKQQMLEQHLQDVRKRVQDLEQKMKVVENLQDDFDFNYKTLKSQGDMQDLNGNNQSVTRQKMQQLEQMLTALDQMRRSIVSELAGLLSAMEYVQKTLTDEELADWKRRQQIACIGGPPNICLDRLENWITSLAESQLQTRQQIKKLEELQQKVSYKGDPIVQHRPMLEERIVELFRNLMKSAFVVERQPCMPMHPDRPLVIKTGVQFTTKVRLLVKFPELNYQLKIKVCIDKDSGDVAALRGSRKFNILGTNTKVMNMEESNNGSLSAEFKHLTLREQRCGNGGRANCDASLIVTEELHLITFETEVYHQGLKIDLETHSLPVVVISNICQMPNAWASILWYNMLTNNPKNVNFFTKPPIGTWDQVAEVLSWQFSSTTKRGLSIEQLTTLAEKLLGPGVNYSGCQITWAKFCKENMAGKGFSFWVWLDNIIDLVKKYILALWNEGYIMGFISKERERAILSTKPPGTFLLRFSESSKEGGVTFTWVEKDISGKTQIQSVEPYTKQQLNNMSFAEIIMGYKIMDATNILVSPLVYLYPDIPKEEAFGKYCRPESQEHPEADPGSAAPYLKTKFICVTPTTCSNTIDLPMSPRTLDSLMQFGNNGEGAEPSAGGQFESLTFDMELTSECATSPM
Nuclear factor erythroid 2-related factor 2 (Homo sapiens), sequence (Q16236 whole entry, looked up): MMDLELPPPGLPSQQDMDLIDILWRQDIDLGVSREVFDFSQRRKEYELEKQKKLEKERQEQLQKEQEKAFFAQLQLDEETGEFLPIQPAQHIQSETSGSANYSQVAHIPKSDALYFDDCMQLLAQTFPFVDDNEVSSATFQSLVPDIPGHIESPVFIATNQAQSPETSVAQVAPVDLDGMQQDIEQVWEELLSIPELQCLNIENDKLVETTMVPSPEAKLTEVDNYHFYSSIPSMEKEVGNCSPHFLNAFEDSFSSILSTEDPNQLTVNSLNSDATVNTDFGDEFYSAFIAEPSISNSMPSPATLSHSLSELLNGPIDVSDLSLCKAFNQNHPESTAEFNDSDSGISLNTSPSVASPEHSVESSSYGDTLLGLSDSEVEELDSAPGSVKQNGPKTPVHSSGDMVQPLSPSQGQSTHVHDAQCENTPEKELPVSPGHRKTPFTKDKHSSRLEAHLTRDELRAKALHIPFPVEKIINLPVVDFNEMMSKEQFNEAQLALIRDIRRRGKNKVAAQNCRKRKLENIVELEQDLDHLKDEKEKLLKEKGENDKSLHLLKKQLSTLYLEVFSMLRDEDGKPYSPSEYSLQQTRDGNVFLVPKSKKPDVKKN
Cellular tumor antigen p53 (Homo sapiens), sequence (P04637 whole entry, looked up): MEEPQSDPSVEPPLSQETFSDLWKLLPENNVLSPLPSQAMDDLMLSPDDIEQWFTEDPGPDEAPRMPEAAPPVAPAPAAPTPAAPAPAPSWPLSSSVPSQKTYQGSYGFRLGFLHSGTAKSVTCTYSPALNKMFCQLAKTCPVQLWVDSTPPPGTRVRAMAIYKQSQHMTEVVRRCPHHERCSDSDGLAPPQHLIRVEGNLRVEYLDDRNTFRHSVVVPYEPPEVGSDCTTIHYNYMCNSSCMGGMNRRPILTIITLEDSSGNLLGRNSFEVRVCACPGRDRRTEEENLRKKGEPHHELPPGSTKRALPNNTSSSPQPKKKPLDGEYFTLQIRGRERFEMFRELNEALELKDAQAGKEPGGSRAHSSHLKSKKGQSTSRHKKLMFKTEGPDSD

CCON=C(CC)C1=C(O)CC(c2c(C)cc(C)cc2C)CC1=O (stereo not given)
active: [15] 50 µM | [16] 27.9 µM
not listed: [19] | [20]
inactive: all other assays above

COC(=O)N(OC)c1ccccc1COc1ccn(-c2ccc(Cl)cc2)n1
active: [2] 78.5 µM | [3] 58.7 µM | [4] 11.3 µM | [5] 84.8 µM | [6] 18.3 µM | [9] 75.9 µM | [10] 78.7 µM | [11] 78.5 µM | [12] 50 µM | [13] 68.4 µM | [14] 77.1 µM | [15] 7.22 µM | [16] 82.4 µM | [17] 73.3 µM | [19] 71.5 µM
inactive: [1] | [7] | [8] | [18]

C#CCOS(=O)OC1CCCCC1Oc1ccc(C(C)(C)C)cc1 (stereo not given)
inactive: [6] | [15] | [18]
active: [1] 29.8 µM | [2] 30.7 µM | [3] 20.7 µM | [4] 50 µM | [5] 22.9 µM | [7] 30.5 µM | [8] 36.3 µM | [9] 29.2 µM | [10] 27.3 µM | [11] 22.2 µM | [12] 50 µM | [13] 26.5 µM | [14] 26.1 µM | [16] 27.5 µM | [17] 26.4 µM

C=CCC1=C(C)[C@@H](OC(=O)[C@@H]2[C@@H](C=C(C)C)C2(C)C)CC1=O
active: [3] 50 µM
not listed: [8] | [19]
inactive: all other assays above

CN(C)C(=S)SSC(=S)N(C)C
not listed: [20]
inactive: all other assays above

CCCCNC(=O)n1c(NC(=O)OC)nc2ccccc21
active: [16] 18.6 µM
not listed: [19] | [20]
inactive: all other assays above
